In the assay the test system is Potassium Channel KATP. Kind of assay: selectivity profile across receptors and CYP450s – biochemical, Ricerca HitProfilingScreen, CYP450, set 2, selectivity assay for S1P4 agonist project, profiling panel (AID 540332). The conditions noted are these: at 30 µM; hits give high values.

Values without a mark were called inactive. How the calls were made is not given here.

On to `COCCN=C1S/C(=C\c2cc(C)n(-c3ccc(F)cc3F)c2C)C(=O)N1C`, for which the inhibition is -5%.
